Results published in PubChem BioAssay AID1159580 (chemical genetic matrix, 2015).
Values joined by “and” are separate entries in the source; they are usually repeats but may differ in a detail not shown here. Identical values can stand only once. Screen size: about 5,500 compounds; about 2,000 (36%) were called active. Another 18% or so got no clear call; they are omitted. The list shows a part of the results. Values without a mark were called inactive. Rule as the data show it: active = normalized growth mostly below about 0.91 (no sharp cut-off); inconclusive = no clear call, values can overlap the other calls; inactive = mostly above about 0.92.

Assay: chemical genetic growth profiling, strain panel (AID 1159580);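 also: tested at 20 µM; growth read once vehicle control cultures reached saturation at 30 °C; 1 = growth at the plate median or of vehicle wells; lower values mean less growth of the strain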
Settings: S. cerevisiae deletion strains, growth OD

Compound: CC(=O)OC1CCC2C3CCc4cc(O)ccc4C3CCC12C (stereo not given)
- normalized growth (locus YAL021C, strain ccr4, active compounds read low): 0.975
- normalized growth (locus YAL026C, strain drs2, active compounds read low): 0.96
- normalized growth (locus YAL030W, strain snc1, active compounds read low): 0.984
- normalized growth (locus YBL061C, strain skt5, active compounds read low): 0.893 (active)
- normalized growth (locus YBR009C, strain hhf1, active compounds read low): 0.969
- normalized growth (locus YBR021W, strain FUR4, active compounds read low): 0.934
- normalized growth (locus YBR023C, strain chs3, active compounds read low): 0.881 (active)
- normalized growth (locus YBR171W, strain sec66, active compounds read low): 0.996
- normalized growth (locus YBR229C, strain ROT2, active compounds read low): 1.01
- normalized growth (locus YBR231C, strain swc5, active compounds read low): 0.966
- normalized growth (locus YBR279W, strain paf1, active compounds read low): 0.979
- normalized growth (locus YCL011C, strain gbp2, active compounds read low): 0.929
- normalized growth (locus YCL016C, strain dcc1, active compounds read low): 0.954
- normalized growth (locus YCL029C, strain bik1, active compounds read low): 0.99
- normalized growth (locus YCL061C, strain MRC1, active compounds read low): 0.984
- normalized growth (locus YCL069W, strain vba3, active compounds read low): 1.02
- normalized growth (locus YCR088W, strain abp1, active compounds read low): 0.957
- normalized growth (locus YDL005C, strain med2, active compounds read low): 0.973
- normalized growth (locus YDL035C, strain GPR1, active compounds read low): 0.973
- normalized growth (locus YDL040C, strain nat1, active compounds read low): 1.01
- normalized growth (locus YDL074C, strain BRE1, active compounds read low): 0.827
- normalized growth (locus YDL101C, strain DUN1, active compounds read low): 0.98
- normalized growth (locus YDL134C, strain PPH21, active compounds read low): 0.973
- normalized growth (locus YDL185W, strain tfp1, active compounds read low): 1.02
- normalized growth (locus YDL192W, strain arf1, active compounds read low): 1.03
- normalized growth (locus YDR001C, strain nth1, active compounds read low): 0.999
- normalized growth (locus YDR069C, strain doa4, active compounds read low): 0.957
- normalized growth (locus YDR101C, strain arx1, active compounds read low): 1
- normalized growth (locus YDR137W, strain rgp1, active compounds read low): 0.797 (active)
- normalized growth (locus YDR150W, strain NUM1, active compounds read low): 1.01
- normalized growth (locus YDR159W, strain sac3, active compounds read low): 0.842 (active)
- normalized growth (locus YDR162C, strain NBP2, active compounds read low): 1
- normalized growth (locus YDR195W, strain ref2): 0.746 (active)
- normalized growth (locus YDR297W, strain sur2, active compounds read low): 0.993
- normalized growth (locus YDR318W, strain mcm21, active compounds read low): 1
- normalized growth (locus YDR334W, strain swr1, active compounds read low): 1.01
- normalized growth (locus YDR335W, strain msn5, active compounds read low): 0.921
- normalized growth (locus YDR388W, active compounds read low): 0.997
- normalized growth (locus YDR392W, strain spt3, active compounds read low): 0.608 (active)
- normalized growth (locus YDR502C, strain sam2, active compounds read low): 0.991
- normalized growth (locus YEL003W, strain gim4, active compounds read low): 0.993
- normalized growth (locus YEL037C, strain rad23, active compounds read low): 1
- normalized growth (locus YEL061C, strain CIN8 (second series), active compounds read low): 0.978
- normalized growth (locus YEL061C, strain CIN8, active compounds read low): 0.998
- normalized growth (locus YER015W, strain faa2, active compounds read low): 0.981
- normalized growth (locus YER016W, strain bim1, active compounds read low): 0.918 (active)
- normalized growth (locus YER110C, active compounds read low): 0.995
- normalized growth (locus YER111C, strain swi4, active compounds read low): 0.955
- normalized growth (locus YER155C, strain BEM2 (second series), active compounds read low): 0.934
- normalized growth (locus YER155C, strain BEM2, active compounds read low): 0.913 (active)
- normalized growth (locus YER167W, strain BCK2, active compounds read low): 0.988
- normalized growth (locus YFR010W, strain ubp6, active compounds read low): 0.963
- normalized growth (locus YGL078C, strain dbp3, active compounds read low): 1.01
- normalized growth (locus YGL086W, strain mad1, active compounds read low): 0.979
- normalized growth (locus YGL167C, strain pmr1, active compounds read low): 0.999
- normalized growth (locus YGL173C, strain kem1, active compounds read low): 0.991
- normalized growth (locus YGL227W, strain vid30, active compounds read low): 1.01
- normalized growth (locus YGL240W, strain doc1, active compounds read low): 0.968
- normalized growth (locus YGL248W, strain PDE1, active compounds read low): 0.954
- normalized growth (locus YGL253W, strain hxk2, active compounds read low): 0.96
- normalized growth (locus YGR078C, strain PAC10, active compounds read low): 0.899
- normalized growth (locus YGR135W, strain pre9, active compounds read low): 1.03
- normalized growth (locus YGR229C, strain SMI1, active compounds read low): 0.849
- normalized growth (locus YGR252W, strain gcn5, active compounds read low): 0.986
- normalized growth (locus YHR013C, strain ard1, active compounds read low): 0.985
- normalized growth (locus YHR027C, strain rpn1, active compounds read low): 0.975
- normalized growth (locus YHR030C, strain SLT2, active compounds read low): 1.01 and 0.911
- normalized growth (locus YHR079C, strain IRE1 (second series), active compounds read low): 1
- normalized growth (locus YHR079C, strain IRE1, active compounds read low): 0.938
- normalized growth (locus YHR094C, strain hxt1, active compounds read low): 1.02
- normalized growth (locus YHR129C, strain ARP1, active compounds read low): 1
- normalized growth (locus YHR142W, strain chs7, active compounds read low): 0.903
- normalized growth (locus YHR200W, strain rpn10, active compounds read low): 1.02
- normalized growth (locus YIL066C, strain RNR3, active compounds read low): 0.962
- normalized growth (locus YIL073C, strain SPO22, active compounds read low): 0.957
- normalized growth (locus YIL125W, strain kgd1, active compounds read low): 1.01
- normalized growth (locus YIR030C, strain dcg1, active compounds read low): 1.02
- normalized growth (locus YJL092W, strain hpr5, active compounds read low): 0.986
- normalized growth (locus YJL095W, strain BCK1 (second series), active compounds read low): 1
- normalized growth (locus YJL095W, strain BCK1, active compounds read low): 0.892 and 0.899
- normalized growth (locus YJL115W, strain asf1, active compounds read low): 1.01
- normalized growth (locus YJL129C, strain trk1, active compounds read low): 0.92
- normalized growth (locus YJL134W, strain LCB3, active compounds read low): 1.01
- normalized growth (locus YJL154C, strain vps35, active compounds read low): 0.988
- normalized growth (locus YJL164C, strain tpk1, active compounds read low): 0.954
- normalized growth (locus YJL166W, strain qcr8, active compounds read low): 0.974
- normalized growth (locus YJL168C, strain set2, active compounds read low): 1.01
- normalized growth (locus YJL187C, strain SWE1 (second series), active compounds read low): 0.944
- normalized growth (locus YJR043C, strain POL32, active compounds read low): 0.938
- normalized growth (locus YJR066W, strain TOR1, active compounds read low): 0.905
